Inconclusive results are not listed. A call without a number means that no potency is given here. Where a structure was tested more than once in an assay, its records may differ in their call. Active and inactive are the calls of the source. The call rests on the fitted dose curve.
assay: qHTS assay to identify small molecule agonists of H2AX - cell viability counter screen (AID 1224847); details: CHO-K1 viability, CellTiter-Glo luminescence, 3 h; series mostly up to 154 µM; further: nearly all actives have a fitted effect of over 30% in size
Excerpt: National Center for Advancing Translational Sciences [NCATS]
NIH Chemical Genomics Center [NCGC]
U.S. Environmental Protection Agency [EPA]
National Institutes of Environmental Health Sciences [NIEHS]
National Toxicology Program [NTP]
U.S. Food and Drug Administration [FDA]
HTRF phospho-H2AX (Ser139) assay (Cisbio Bioassays, US) enables the quantitative detection of the histone variant H2AX when phosphorylated on serine 139. When double-stranded DNA breaks, either by ionizing radiation or endogenous physiological processes, H2AX becomes phosphorylated at Ser139. This phospho-Ser139 serves as a sensitive biomarker for the detection of such breaks, localizing the site of DNA repair. So, HTRF phospho-H2AX Ser139 is a pertinent assay to study genome stability, the cell cycle, DNA repair, and it serves as a biomarker for cancer, and to understand aging. Wild type CHO-K1 cells were used to identify the inducers of Phospho-H2AX Ser 139 from the Tox21 compound collections. Also cytotoxicity of the Tox21 10K compound library against the CHO-K1 cell line was tested by measuring the cell viability using CellTiter-Glo assay (Promega, Madison, WI).
Tox21 Assay Protocol Summary:
The CHO-K1 cells suspended in culture medium containing 10% FBS were dispensed at 1000 cells/ 3 ul/well in 1536-well white wall/solid bottom plates (Greiner Bio-One North America, NC) using a Multidrop Combi (Thermo Fisher Scientific Inc., Waltham, MA). After the assay plates were incubated at 37C overnight, 23 nl of compounds at 15 concentrations (from 5-48 columns) or positive control (from 1 to 4 columns) were transferred to the assay plates using a Pintool station (Wako, San Diego, CA) into each well resulting in a final DMSO concentration of 0.76%. After 3hr incubation at 37C, 3 uL/well CellTiter-Glo luminescent cell viability reagent (Promega Corporation, Madison, WI) was added using a Flying Reagent Dispenser (FRD) (Aurora Discovery, CA). After incubation at room temperature for 30 min, the luminescence intensity was read using a ViewLux plate reader (PerkinElmer, Waltham, MA).
Potency means the concentration at half of the fitted maximal effect.

Compound	Potency
COc1ccc(NC(C)=O)cc1N	inactive
CCCCCC/C(C=O)=C\c1ccccc1	inactive
Cc1occc(=O)c1O	inactive
FC(F)(F)c1ccc(Cl)c(Cl)c1	inactive
O=c1[nH]c(=O)n([C@H]2CCCO2)cc1F	inactive
O=S1(=O)CC=CC1	inactive
Nc1ccccc1[N+](=O)[O-]	inactive
CCCCC(CC)CO (stereo not given)	inactive
CCCCCCCCCCCCCCCO	inactive
CC(=O)Nc1ccccc1	inactive
Fc1ccc(Br)cc1	inactive
O=C(CC(C(=O)OC1CCCCC1)S(=O)(=O)O)OC1CCCCC1 (stereo not given)	inactive
Cc1cc(C)c(C)cc1C	inactive
CCCCC(CC)COC(=O)CCCCC(=O)OCC(CC)CCCC (stereo not given)	inactive
CC(=O)CC(=O)Nc1ccccc1	inactive
CC(=O)Nc1cccc(O)c1	inactive
C/C=C1/CC2C=CC1C2 (stereo not given)	inactive
Oc1cccc2ccccc12	inactive
NNc1nncc2ccccc12	inactive
O=C(O)CC(C(=O)O)C(CC(=O)O)C(=O)O (stereo not given)	inactive

Compound	Potency
O=c1[nH]c(=O)n([C@H]2C[C@H](O)[C@@H](CO)O2)cc1Br	inactive
CC(C)(N)CO	inactive
CC[C@H](C)C(=O)O[C@H]1C[C@@H](C)C=C2C=C[C@H](C)[C@H](CC[C@@H]3C[C@@H](O)CC(=O)O3)[C@H]21	115 µM (active) and inactive
CCCCCCCCCCCCS	inactive
COS(C)(=O)=O	inactive
CCN(CC)c1ccc(C(=O)c2ccccc2C(=O)O)c(O)c1	inactive
O=C(Oc1ccccc1)c1ccccc1	inactive
O=C(O)CCCC[C@@H]1SC[C@@H]2NC(=O)N[C@@H]21	inactive
O=C(O)[C@H](O)[C@@H](O)[C@H](O)[C@H](O)CO	inactive
CN(C)CCCN	inactive
CCCCCCOCCO	inactive
C=C(C)C(=O)OCCOCCOCCOC(=O)C(=C)C	inactive
CSCCC=O	inactive
CCCCCOC(C)=O	inactive
CCc1ccc(CCOc2ccc(CC3SC(=O)NC3=O)cc2)nc1 (stereo not given)	inactive
CC1=CC(=O)NS(=O)(=O)O1	inactive
O=C(O)c1cc(=O)c2c(OCC(O)COc3cccc4oc(C(=O)O)cc(=O)c34)cccc2o1	inactive
O=C(O)c1cc(O)c(O)c(O)c1	inactive
c1c[nH]cn1	inactive
CC1CCC2CC1C2(C)C (stereo not given)	inactive

From PubChem BioAssay (Tox21)
